Source: PubChem BioAssay AID449768 (Vanderbilt High Throughput Screening Facility, 2010)
About 1,400 (1.3%) of roughly 110,000 compounds were called active. What follows is part of a selection rich in actives, with near analogues and random picks from the rest. Values without a mark were called inactive.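 The calls were made as follows: active = Z score or B-score, a plate-position-corrected score, falls beyond the plate's 99.7% confidence bounds, in either direction; inactive = both scores lie inside the 99.7% bounds.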

What follows are molecules tested against Sodium-dependent dopamine transporter (Homo sapiens) (UniProt Q01959) (assay: changed hDAT dopamine uptake under cocaine IC80, either direction, primary screen, cocaine antagonist project, cell-based, LLC-PK1 hDAT, [14C]-dopamine uptake, MLSMR (AID 449768;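 also: scored against the spread of the other compound wells on the same plate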)). Settings: LLC-PK1 hDAT cells, [14C]-dopamine uptake with cocaine IC80; at 10 µM; actives deviate in either direction.
Sequence of Sodium-dependent dopamine transporter (Homo sapiens) (Q01959 whole entry, looked up): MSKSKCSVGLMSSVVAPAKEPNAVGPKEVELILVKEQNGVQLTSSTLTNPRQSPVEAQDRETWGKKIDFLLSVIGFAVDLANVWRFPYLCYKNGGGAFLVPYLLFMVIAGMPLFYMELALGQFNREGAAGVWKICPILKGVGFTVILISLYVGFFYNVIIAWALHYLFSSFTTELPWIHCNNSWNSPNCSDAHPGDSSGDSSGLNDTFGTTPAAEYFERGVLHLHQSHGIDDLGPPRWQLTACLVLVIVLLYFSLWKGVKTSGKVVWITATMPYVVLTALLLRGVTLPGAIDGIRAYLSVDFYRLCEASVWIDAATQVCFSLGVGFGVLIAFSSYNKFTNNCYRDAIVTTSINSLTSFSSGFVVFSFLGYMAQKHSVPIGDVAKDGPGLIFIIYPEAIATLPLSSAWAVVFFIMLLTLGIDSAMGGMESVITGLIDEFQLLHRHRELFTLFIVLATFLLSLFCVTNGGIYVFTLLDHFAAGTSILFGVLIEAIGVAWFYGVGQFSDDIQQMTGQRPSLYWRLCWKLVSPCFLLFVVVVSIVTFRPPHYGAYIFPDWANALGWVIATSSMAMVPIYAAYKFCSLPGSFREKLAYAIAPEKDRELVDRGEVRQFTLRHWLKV

| Compound | B-score |
| --- | --- |
| COC(=O)C1=C(c2cc3ccccc3o2)C[C@@H]2CC[C@H]1N2C(=O)NC1CCCCC1 | -0.718 |
| O=C(COc1ccc2ccccc2c1)N1CCN(Cc2ccncc2)CC1 | -1.8 (active) |
| CC(C)c1ccc(OCC(=O)N2CCN(C)CC2)c(Br)c1 | -0.237 |
| COC(=O)C1=C(c2ccccc2)C[C@@H]2CC[C@H]1N2C(=O)N1CCCCC1 | -0.0906 |
| COc1ccccc1CN1CCN(C(=O)Cc2ccccc2)CC1 | 0.503 |
